Reference: PubChem BioAssay (NCATS)
Records with an inconclusive call do not appear. The source made the active and inactive calls.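 How the source made its calls: active means dose-dependent loss of cell ATP signal giving a full or clear fitted curve, ranked by lower potency value; inconclusive means weak partial curve or response only at the top dose; inactive means no loss of viability signal.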

experiment: Cell Viability - Jurkat (AID 426); conditions: qHTS
From the text: NIH Chemical Genomics Center [NCGC]
NIH Molecular Libraries Screening Centers Network [MLSCN]
National Institutes of Environmental Health Sciences [NIEHS]
National Toxicology Program [NTP]
We have developed a 1536-well cell-based assay for quantitative high throughput screening (qHTS) against a number of cell lines to determine in vitro cytotoxicity of small molecules. This particular assay uses the Jurkat cell line (Clone E6-1) which is derived from the human T cell leukemia.
NCGC Assay Protocol Summary:
The CellTiter-Glo luminescent cell viability assay (Promega) is a homogeneous method to measure the number of viable cells in culture. The end point readout of this assay is based on quantitation of intracellular ATP, an indicator of metabolic activity, using the luciferase reaction. Luciferase catalyzes the oxidation of beetle Luciferin to oxyluciferin and light in the presence of ATP. The luminescent signal is proportional to amount of ATP present.
Using the CellTiter-Glo luminescent cell viability assay, the amount of cellular ATP was measured in the Jurkat cell line with complete culture medium following compound treatment for 40 hours. The assay was performed in opaque white Kalypsys 1536-well plates. In the screen, tamoxifen and doxorubicin were used as positive controls. Library compounds were measured for their ability to cause acute toxicity in the cell line, as reflected by a decrease in intracellular ATP levels, in a concentration-dependent manner. […] AC50 values were determined from concentration-response data modeled with the standard Hill equation.
qHTS protocol for CellTiter Glo Jurkat cellular assay
[Step] [Parameter] [Value] [Description]
1. Reagent; 5 uL; 5000 Jurkat cells/well
3. Controls; 23 nL; Tamoxifen 0.34 uM to 100 uM & Doxorubicin 0.02 nM to 100 uM
4. Time; 40 hr; 37 °C incubation
5. Reagent; 5 uL; CellTiter Glo reagent
6. Time; 20 min; Room Temperature
7. Detection; Luminescence; Viewlux plate reader
Keywords: cell viability, cytotoxicity, Jurkat cell line, luminescence, NTPHTS, NTPHTS_NCGC, NIEHS, EPA, DSSTox, MLSMR, MLSCN, NIH Roadmap, qHTS, NCGC
Potency means the concentration at half of the fitted maximal effect.

Q: Which Potency does the source give for `C[Si](C)(C)Cl` here?
A: Its Potency is > 92 µM (inactive).

Q: Which Potency does the source give for `CCCCC(CC)COC(=O)COc1ccc(Cl)cc1Cl` (stereo not given) here?
A: The Potency was > 92 µM (inactive).

Q: For `c1ccncc1`, which Potency is on record?
A: Its Potency is > 92 µM (inactive).

Q: For `CCN(CC)c1ccc2c(C)cc(=O)oc2c1`, which Potency is on record?
A: Its Potency is > 92 µM (inactive).

Q: With `O=[N+]([O-])c1ccccc1Nc1ccccc1` as the molecule, how does the Potency read?
A: Its Potency is > 92 µM (inactive).

Q: Which Potency does the source give for `COc1ccc(C)cc1N` here?
A: The Potency was > 92 µM (inactive).

Q: For `c1cc2c3c(c1)ccc1cccc(c13)C2`, which Potency is on record?
A: The Potency was > 92 µM (inactive).

Q: Which Potency does the source give for `O=C(OCc1ccccc1)c1ccccc1O` here?
A: Its Potency is > 92 µM (inactive).

Q: Which Potency does the source give for `O=[N+]([O-])c1ccc(F)cc1F` here?
A: The Potency was > 92 µM (inactive).

Q: Which Potency does the source give for `CC(C)COC(=O)COc1cc(Cl)c(Cl)cc1Cl` here?
A: Its Potency is > 92 µM (inactive).

Q: Which Potency does the source give for `Nc1cc([N+](=O)[O-])ccc1O` here?
A: Its Potency is > 92 µM (inactive).

Q: With `Cc1c(N)cccc1Cl` as the molecule, how does the Potency read?
A: The Potency was > 92 µM (inactive).

Q: With `Oc1cc2c(cc1O)[C@H]1c3ccc(O)c(O)c3OC[C@@]1(O)C2` as the molecule, how does the Potency read?
A: Its Potency is 35.9 µM (active).

Q: For `C/C=C/C=C/C=O`, which Potency is on record?
A: The Potency was 29.4 µM (active).

Q: Which Potency does the source give for `Oc1ccc(O)c2c(O)cccc12` here?
A: The Potency was 30 µM (active).

Q: With `CCCC(=O)OC(=O)CCC` as the molecule, how does the Potency read?
A: Its Potency is > 92 µM (inactive).

Q: For `CCCCOC(=O)COc1ccc(Cl)cc1Cl`, which Potency is on record?
A: The Potency was > 92 µM (inactive).

Q: Which Potency does the source give for `c1ccc(COCc2ccccc2)cc1` here?
A: The Potency was > 92 µM (inactive).

Q: For `CCCCCCN`, which Potency is on record?
A: Its Potency is > 92 µM (inactive).

Q: For `CCc1ccc(C(c2ccc(CC)cc2)C(Cl)Cl)cc1`, which Potency is on record?
A: Its Potency is > 92 µM (inactive).

Q: Which Potency does the source give for `CCCCCCCC/C=C\CCCCCCCC(=O)N(CCO)CCO` here?
A: Its Potency is 68.3 µM (active).

Q: Which Potency does the source give for `S=C(NC1CCCCC1)NC1CCCCC1` here?
A: The Potency was > 92 µM (inactive).

Q: With `C/C=C1/C(=O)C[C@H]2[C@@H]3CCC4=CC(=O)CC[C@]4(C)[C@H]3CC[C@]12C` as the molecule, how does the Potency read?
A: Its Potency is 56.2 µM (active).

Q: Which Potency does the source give for `CC1=C(/C=C/C(C)=C/C=C/C(C)=C/C=O)C(C)(C)CCC1` here?
A: Its Potency is 21.5 µM (active).

Q: Which Potency does the source give for `Cc1ccc2ccc3cccc4ccc1c2c34` here?
A: The Potency was > 92 µM (inactive).

Q: With `O=C1c2ccccc2C(=O)C1(O)O` as the molecule, how does the Potency read?
A: The Potency was 34.4 µM (active).

Q: For `CCN(CC)c1ccc(N)cc1`, which Potency is on record?
A: The Potency was 44 µM (active).

Q: Which Potency does the source give for `COc1ccc(C(=O)Nc2ccccc2)cc1[N+](=O)[O-]` here?
A: Its Potency is > 92 µM (inactive).

Q: With `Cc1c2ccccc2c(C)c2c1ccc1ccccc12` as the molecule, how does the Potency read?
A: The Potency was 36.6 µM (active).

Q: Which Potency does the source give for `CCCCNCC` here?
A: The Potency was > 92 µM (inactive).

Q: With `Cc1cc(=O)oc2cc(O)cc(O)c12` as the molecule, how does the Potency read?
A: Its Potency is > 92 µM (inactive).

Q: Which Potency does the source give for `COc1ccc([N+](=O)[O-])cc1N` here?
A: Its Potency is > 92 µM (inactive).

Q: For `O=[N+]([O-])c1cccc(I)c1`, which Potency is on record?
A: The Potency was > 92 µM (inactive).

Q: For `N=C1C=CC(=C(c2ccc(N)cc2)c2ccc(N)cc2)C=C1`, which Potency is on record?
A: Its Potency is 15.1 µM (active).

Q: Which Potency does the source give for `CCC(Cl)CC(Cl)C(Cl)C(Cl)C(Cl)C(C)Cl` (stereo not given) here?
A: The Potency was > 92 µM (inactive).

Q: For `OCC(CO)(CBr)CBr`, which Potency is on record?
A: The Potency was > 92 µM (inactive).

Q: With `c1c[nH]cn1` as the molecule, how does the Potency read?
A: The Potency was > 92 µM (inactive).

Q: With `Nc1ccc2c(c1)C(=O)c1ccccc1C2=O` as the molecule, how does the Potency read?
A: The Potency was 49.6 µM (inactive).

Q: Which Potency does the source give for `Nc1ccc(-c2ccc(N)c(O)c2)cc1O` here?
A: The Potency was 32.3 µM (active).

Q: For `O=C(Cl)c1ccc([N+](=O)[O-])cc1`, which Potency is on record?
A: Its Potency is > 92 µM (inactive).
